Test results from PubChem BioAssay AID1508636 (National Center for Advancing Translational Sciences (NCATS), 2021).
Records with an inconclusive call do not appear. A number with no mark means an inactive call. Calls of active or inactive are those of the source. The call rests on the fitted dose curve; in most records, active means well fitted inhibition curve with a large enough effect; inconclusive means small, poorly fitted or top-dose-only effect; inactive means flat fitted curve, though single readings scatter. Where a SMILES comes first, the peptide text is derived from it. The star is where a group is joined. Cbz = O=C(OCc1ccccc1)*

molecular target: ATP-dependent translocase ABCB1 (Homo sapiens) (UniProt P08183); assay: qHTS for characterization and localization of zebrafish homologs of the human ABCB1 multidrug transporter: P-gp overexpressing MDR-19 cells; settings: MDR-19 cells overexpressing P-gp, CellTiter-Glo luminescence viability, 72 h; series mostly up to 46.1 µM; activity change, negative = inhibition: at the top concentration
Outline: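 About 90 known P-gp substrates were titrated onto four cell lines: vector control, MDR-19 (human P-gp) and zebrafish Abcb4 or Abcb5 transfectants. After 72 h, ATP luminescence (CellTiter-Glo) gave curves; cytotoxic required AC50 < 10 uM, >50% response and inhibitory curve class.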

Chain of ATP-dependent translocase ABCB1 (Homo sapiens) (P08183 whole entry, looked up): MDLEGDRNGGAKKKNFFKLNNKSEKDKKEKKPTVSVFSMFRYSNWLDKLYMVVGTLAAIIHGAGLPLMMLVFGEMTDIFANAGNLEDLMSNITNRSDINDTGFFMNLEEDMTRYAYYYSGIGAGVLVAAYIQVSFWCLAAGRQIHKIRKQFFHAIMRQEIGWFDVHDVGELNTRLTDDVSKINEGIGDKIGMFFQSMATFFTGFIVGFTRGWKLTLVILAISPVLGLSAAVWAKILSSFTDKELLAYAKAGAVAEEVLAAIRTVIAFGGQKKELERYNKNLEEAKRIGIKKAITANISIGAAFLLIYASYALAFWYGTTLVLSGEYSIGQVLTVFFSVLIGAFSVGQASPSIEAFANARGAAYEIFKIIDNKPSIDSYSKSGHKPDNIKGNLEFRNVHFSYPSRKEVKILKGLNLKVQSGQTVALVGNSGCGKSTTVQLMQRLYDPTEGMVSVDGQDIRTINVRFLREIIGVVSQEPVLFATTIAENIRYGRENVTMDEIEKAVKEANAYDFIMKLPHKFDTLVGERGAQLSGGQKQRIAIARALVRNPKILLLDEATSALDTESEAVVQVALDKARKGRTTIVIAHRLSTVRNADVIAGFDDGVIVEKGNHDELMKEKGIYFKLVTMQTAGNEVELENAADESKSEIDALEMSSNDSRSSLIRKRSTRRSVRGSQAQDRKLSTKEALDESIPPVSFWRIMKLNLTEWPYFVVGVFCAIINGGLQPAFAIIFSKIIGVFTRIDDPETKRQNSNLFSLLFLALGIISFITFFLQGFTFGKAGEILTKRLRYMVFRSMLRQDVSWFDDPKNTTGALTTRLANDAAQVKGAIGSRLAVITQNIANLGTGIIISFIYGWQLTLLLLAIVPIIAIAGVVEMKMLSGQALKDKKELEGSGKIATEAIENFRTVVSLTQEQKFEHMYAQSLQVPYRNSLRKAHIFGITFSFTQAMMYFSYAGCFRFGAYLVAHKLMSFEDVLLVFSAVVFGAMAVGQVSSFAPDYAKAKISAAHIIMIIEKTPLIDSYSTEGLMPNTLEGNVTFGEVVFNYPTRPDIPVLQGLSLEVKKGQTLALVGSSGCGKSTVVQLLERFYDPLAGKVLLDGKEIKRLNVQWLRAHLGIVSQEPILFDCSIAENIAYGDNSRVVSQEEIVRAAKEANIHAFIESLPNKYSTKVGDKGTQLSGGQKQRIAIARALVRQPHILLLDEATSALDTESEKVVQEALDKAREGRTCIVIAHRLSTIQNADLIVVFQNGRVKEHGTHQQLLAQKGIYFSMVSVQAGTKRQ

| SMILES | activity change, negative = inhibition | Potency |
| --- | --- | --- |
| CN(C)C1CCN(C(=O)c2ccc(NC(=O)Nc3nc(N4CCOCC4)nc(N4CCOCC4)n3)cc2)CC1 | 2.28% |  |
| C#Cc1cccc(Nc2ncnc3cc(OC)c(OCCCCCCC(=O)NO)cc23)c1 |  | 14.8 µM (active) |
| CO[C@H]1/C=C/C=C/C=C/C[C@H](OC(=O)[C@@H](C)NC(=O)C2CCCCC2)[C@H](C)[C@@H](O)/C(C)=C/CCc2cc(O)cc(c2)NC(=O)C1 | -13.5% [at 15.2 µM] |  |
| CC(=O)C1(O)Cc2c(O)c3c(c(O)c2C(OC2CC(N)C(O)C(C)O2)C1)C(=O)c1c(O)cccc1C3=O (stereo not drawn) |  | 0.148 µM (active) |
| Cc1cc(Nc2cc(NC(=O)c3c(Cl)cccc3Cl)ccn2)nc(N)n1 |  | 13.2 µM (active) |
| COC(C(=O)N1Cc2[nH]nc(NC(=O)c3ccc(N4CCN(C)CC4)cc3)c2C1)c1ccccc1 (stereo not drawn) | -7.32% |  |
| CC(NCc1ccc2c(c1)nc(NC(=O)c1ccc(-c3cn[nH]c3)s1)n2CC(C)(C)O)C(C)(C)C (stereo not drawn) |  | 2.96 µM (active) |
| CCN1CCN(Cc2ccc(NC(=O)Nc3ccc(Oc4cc(NC)ncn4)cc3)cc2C(F)(F)F)CC1 | 4.09% |  |
| COc1cccc2c1C(=O)c1c(O)c3c(c(O)c1C2=O)C[C@@](O)(C(=O)CO)C[C@H]3O[C@H]1C[C@H](N)[C@@H](O)[C@H](C)O1 |  | 11.8 µM (active) |
| CC(C)C[C@@H](C=O)NC(=O)[C@H](CC(C)C)NC(=O)[C@H](CC(C)C)NC(=O)OCc1ccccc1 (Cbz-Leu-Leu-Leu-aldehyde) |  | 3.72 µM (active) |
| CCc1cccc(CC)c1NC(=O)N1Cc2[nH]nc(NC(=O)c3ccc(N4CCN(C)CC4)cc3)c2C1 | 3.47% |  |
| Cc1ccc(C(=O)N(CCCN)[C@@H](c2oc3cc(Cl)ccc3c(=O)c2Cc2ccccc2)C(C)C)cc1 |  | 13.2 µM (active) |
| Cc1ccc(-c2ncn(-c3ccc(Nc4nccc(-c5cccc(N6CCOCC6)c5)n4)cc3)n2)cn1 |  | 3.72 µM (active) |
